{"source": "the supplement of paper PMC3724861", "note": "This is one part of a sample in which hits are shown more often than they occur. How many sequences the whole screen found active is unknown. Unmarked numbers belong to inactive results.", "data": [{"tested_on": "T1, Caupolican (Caup) homeodomain DNA-binding domain", "T1 sequence": "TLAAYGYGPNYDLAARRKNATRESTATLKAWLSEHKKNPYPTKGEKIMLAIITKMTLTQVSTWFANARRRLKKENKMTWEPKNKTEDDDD", "assay": "PBM E-score (8-mer, recovered from the published 9-mer minima) (E-score (dimensionless, -0.5 to 0.5)); Drosophila protein; higher = stronger relative binding preference, active = 0.31 or more", "summary_of_the_method": "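An enrichment score, with higher meaning stronger, expresses relative binding preference for each short DNA word. The protein used was Caup's homeodomain DNA-binding domain (residues 214-303), produced by in vitro transcription and translation and tested at 100 nM on custom-designed protein binding microarrays. The 8-mer values were recovered from published 9-mer scores, each equal to the lower of its two constituent 8-mer scores.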", "values": [{"sequence": "CGATGTAG", "PBM E-score": 0.179}, {"sequence": "AAACACGG", "PBM E-score": 0.257}, {"sequence": "CTCCAGTC", "PBM E-score": -0.121}, {"sequence": "CCATGTCG", "PBM E-score": "0.362 (active)"}, {"sequence": "GATTGACA", "PBM E-score": 0.276}, {"sequence": "GCATGCAA", "PBM E-score": 0.0861}, {"sequence": "GCATGTTA", "PBM E-score": "0.397 (active)"}, {"sequence": "CAATGACC", "PBM E-score": 0.065}, {"sequence": "ATAACAAT", "PBM E-score": 0.254}, {"sequence": "ATGTCAAT", "PBM E-score": "0.359 (active)"}, {"sequence": "CATAGGTA", "PBM E-score": 0.0694}, {"sequence": "GTTATGTA", "PBM E-score": 0.276}, {"sequence": "TCGTGAAA", "PBM E-score": 0.00205}, {"sequence": "CTGGCCAG", "PBM E-score": -0.181}, {"sequence": "ATGTCACG", "PBM E-score": "0.367 (active)"}, {"sequence": "TCCGCAAA", "PBM E-score": -0.0879}, {"sequence": "ATTGTTGA", "PBM E-score": 0.279}, {"sequence": "AAGCCTAC", "PBM E-score": -0.0275}, {"sequence": "ACGATGTA", "PBM E-score": "0.36 (active)"}, {"sequence": "AGCCTACT", "PBM E-score": -0.116}, {"sequence": "CGAACACA", "PBM E-score": 0.167}, {"sequence": "TATGTTGA", "PBM E-score": 0.288}, {"sequence": "GCTTATAC", "PBM E-score": -0.034}, {"sequence": "CTAGTACC", "PBM E-score": 0.201}, {"sequence": "AGCGTTCG", "PBM E-score": -0.141}, {"sequence": "AACCTTAA", "PBM E-score": -0.0003}, {"sequence": "AGTGTAAA", "PBM E-score": 0.13}, {"sequence": "GTATAAGA", "PBM E-score": 0.112}, {"sequence": "CAAGTGGG", "PBM E-score": -0.0243}, {"sequence": "CTGTACAG", "PBM E-score": 0.164}, {"sequence": "CCAGAGAG", "PBM E-score": -0.172}, {"sequence": "AATGTACC", "PBM E-score": 0.192}, {"sequence": "CCGTGTTC", "PBM E-score": "≥ 0.382 (active)"}, {"sequence": "GACTATGA", "PBM E-score": 0.0441}, {"sequence": "TAATACAA", "PBM E-score": 0.278}, {"sequence": "CAACAAGC", "PBM E-score": 0.202}, {"sequence": "GTAACGTA", "PBM E-score": 0.198}, {"sequence": "ACTGCCGG", "PBM E-score": -0.163}, {"sequence": "CCTGTACA", "PBM E-score": "0.32 (active)"}, {"sequence": "ACAAGTAA", "PBM E-score": "0.331 (active)"}, {"sequence": "ATTAACAC", "PBM E-score": "0.326 (active)"}, {"sequence": "CAGGGGTA", "PBM E-score": -0.133}, {"sequence": "ACACCACA", "PBM E-score": 0.262}, {"sequence": "CATGGATA", "PBM E-score": 0.157}, {"sequence": "CAATAGCC", "PBM E-score": 0.0422}, {"sequence": "AGTGACAT", "PBM E-score": "0.354 (active)"}, {"sequence": "AATGACAC", "PBM E-score": 0.277}, {"sequence": "GAAAGGTA", "PBM E-score": 0.0535}, {"sequence": "TTCTAGAA", "PBM E-score": -0.0405}, {"sequence": "AAACGTGA", "PBM E-score": 0.0748}, {"sequence": "ATGATGTC", "PBM E-score": "0.312 (active)"}, {"sequence": "CGTTATAC", "PBM E-score": 0.0592}, {"sequence": "CATGTAAC", "PBM E-score": "0.431 (active)"}, {"sequence": "GCTATGTA", "PBM E-score": 0.271}, {"sequence": "ATCACATG", "PBM E-score": 0.286}, {"sequence": "GCTCCTCA", "PBM E-score": -0.234}, {"sequence": "ACACGACC", "PBM E-score": 0.215}, {"sequence": "CCTGTTCG", "PBM E-score": 0.0935}, {"sequence": "GACTTACA", "PBM E-score": 0.246}, {"sequence": "GATGTGCA", "PBM E-score": 0.102}, {"sequence": "ATACATAA", "PBM E-score": "0.348 (active)"}, {"sequence": "ATGACACC", "PBM E-score": 0.266}, {"sequence": "AAGTACGA", "PBM E-score": 0.113}, {"sequence": "AAATGTAT", "PBM E-score": 0.241}, {"sequence": "AACGACAT", "PBM E-score": "0.358 (active)"}, {"sequence": "GTATACTA", "PBM E-score": 0.16}, {"sequence": "GATGGGGC", "PBM E-score": -0.192}, {"sequence": "ACTTAATC", "PBM E-score": 0.0653}, {"sequence": "ACCAGGGC", "PBM E-score": -0.112}, {"sequence": "ACACGACT", "PBM E-score": 0.251}, {"sequence": "ATGTCACA", "PBM E-score": "0.39 (active)"}, {"sequence": "TATTACGA", "PBM E-score": 0.162}, {"sequence": "ACATGGCA", "PBM E-score": 0.307}, {"sequence": "ACATTTTC", "PBM E-score": 0.161}, {"sequence": "ATGTAGGC", "PBM E-score": 0.12}, {"sequence": "GCATAATA", "PBM E-score": 0.169}, {"sequence": "ACATTACT", "PBM E-score": 0.227}, {"sequence": "CGCGATCC", "PBM E-score": -0.0878}, {"sequence": "CAACCGTA", "PBM E-score": 0.0275}, {"sequence": "AAAGGTTG", "PBM E-score": -0.00255}, {"sequence": "GTTACAAC", "PBM E-score": 0.303}, {"sequence": "CCCGATCC", "PBM E-score": -0.127}, {"sequence": "CACCTACA", "PBM E-score": 0.17}, {"sequence": "CTTGTCCC", "PBM E-score": 0.186}, {"sequence": "GTACACAC", "PBM E-score": "0.331 (active)"}, {"sequence": "AACATCAA", "PBM E-score": "≥ 0.316 (active)"}, {"sequence": "CGTTGTCA", "PBM E-score": 0.251}, {"sequence": "CACTAAAG", "PBM E-score": -0.125}, {"sequence": "AATAGCCT", "PBM E-score": -0.0311}, {"sequence": "GAAAAAGA", "PBM E-score": -0.0311}, {"sequence": "CCTATGTC", "PBM E-score": 0.176}, {"sequence": "ATGACAGG", "PBM E-score": 0.117}, {"sequence": "GATCGGAA", "PBM E-score": 0.052}, {"sequence": "CACACATA", "PBM E-score": 0.164}, {"sequence": "CACAGTAA", "PBM E-score": 0.122}, {"sequence": "ATATGTTC", "PBM E-score": "0.347 (active)"}, {"sequence": "ACACGGAA", "PBM E-score": 0.291}, {"sequence": "CAAACATA", "PBM E-score": 0.292}, {"sequence": "ATGTACGA", "PBM E-score": "0.395 (active)"}, {"sequence": "CCCTAGGG", "PBM E-score": -0.253}, {"sequence": "AACACAAG", "PBM E-score": 0.228}, {"sequence": "CAACATTC", "PBM E-score": 0.0579}, {"sequence": "CGCAGCCG", "PBM E-score": -0.267}, {"sequence": "AAACATTG", "PBM E-score": 0.183}, {"sequence": "CAAGTAGG", "PBM E-score": -0.00819}, {"sequence": "GGGACATA", "PBM E-score": 0.113}, {"sequence": "CCTGAGCG", "PBM E-score": -0.215}, {"sequence": "AGTATCTA", "PBM E-score": 0.166}, {"sequence": "GTAACAAA", "PBM E-score": 0.217}, {"sequence": "ATTCTCCG", "PBM E-score": -0.0182}, {"sequence": "CTGTCAAG", "PBM E-score": -0.017}, {"sequence": "ATGTTTGA", "PBM E-score": "0.327 (active)"}, {"sequence": "ACATGACA", "PBM E-score": "≥ 0.43 (active)"}, {"sequence": "ATGATGTG", "PBM E-score": 0.0894}, {"sequence": "GCTGTACA", "PBM E-score": 0.268}]}]}
